# Reference: ChEMBL document CHEMBL4513216, “Probing the Open Global Health Chemical Diversity Library for Multistage-Active Starting Points for Next-Generation Antimalarials” (ACS Infect Dis, 2020)
# The whole screen tested about 69,000 compounds, of which about 8,600 (12%) showed an effect of 50% or more. This excerpt belongs to a sample that is enriched for strong results.
# Test system: Plasmodium berghei
# Test: Screen against P. berghei liver stage (PbLuc), transformed with Luciferase, at 10uM
# Type: functional, HepG2
# Conditions: tested at 10 uM
row,Structure (SMILES),INHIBITION
1,Cc1ccc2cccc(S(=O)(=O)N(C)CC3CCN(C)CC3)c2n1,17.6%
2,CN(C)c1ncc(-c2ccc(F)cc2)c(C2CNCCO2)n1 (configuration not stated),15.1%
3,Cc1noc(CNC(=O)c2ccccc2-n2cc(CN)cn2)n1,20.8%
4,CC(Nc1ncnc2c1CCNC2)c1ccc(C(C)(C)C)cc1 (configuration not stated),65%
5,CCCOc1ccc(CCC(=O)Nc2nonc2C)cc1,-11.3%
6,Fc1ccc(CN[C@@H]2COC[C@H]2c2ccc(F)cc2)cc1,-27.1%
7,Cc1ccc(S(=O)(=O)Nc2ccc(=O)n(C)c2)cc1,46.5%
8,O=C(C1CCOCC1)N1CCC(OCc2cccnc2)CC1,85.2%
9,Cc1ccc(CNCC2Cn3nncc3CO2)o1 (configuration not stated),43.9%
10,Cc1cc(C)nc(-n2nc(C)c3c2NC(=O)CSC3c2cnn(C)c2)n1 (configuration not stated),88.8%
11,Cc1cc(C)n(CC2CCCCN2CC(=O)Nc2nncs2)n1 (configuration not stated),11.1%
12,CCOCCCNC(=O)c1nn(CC)cc1Cl,7.9%
13,O=S1(=O)c2cnccc2OC(COc2ccccc2)CN1CC1CC1 (configuration not stated),22.2%
14,Cc1ccc(C(=O)Nc2nn[nH]n2)s1,2.61%
15,O=C(NC1CCCC1)c1cc(Sc2ncccn2)ccn1,-48.4%
16,O=C(Cc1cccnc1)N1CCC2(CC1)CCN(C1CCOCC1)C2,-3.19%
17,COc1ccc(C(C)NCc2cnnn2C)cc1F (configuration not stated),36.6%
18,N#CCCCOc1cccnc1NC(=O)Cc1ccccc1F,65.2%
19,CO[C@@H]1CO[C@@]2(CCCN(Cc3nc(C)cs3)C2)C1,65.7%
20,Cc1ccn(-c2ccccc2NCc2ccccn2)n1,2.37%
21,CCN(CC)CCNC(=O)c1ccc(-n2ccc3ccccc32)s1,75.1%
22,CC(C)(C)c1nc(CN2CCC(c3ccnn3CCO)CC2)no1,-17%
23,CNC(=O)[C@H]1CO[C@H]2CCN(c3ncc(F)cn3)C[C@H]2C1,3.58%
24,COc1ccc(C(=O)COc2coc(CN3CCCCC3)cc2=O)cc1,44.9%
25,CN(C)Cc1cc(=O)n2c(n1)CN(S(=O)(=O)C1CC1)CCC2,21.6%
26,CC(C)c1nc(C2CCCN(C(=O)CN(C)S(C)(=O)=O)C2)no1 (configuration not stated),-1.35%

row,Structure (SMILES),INHIBITION
1,COCCNC(=O)[C@H]1C[C@@H]2CCN(c3ncccn3)C[C@H]2O1,-56.7%
2,Cn1cc(C(=O)N2CCCN(c3cccnn3)CC2)c2ccccc21,-0.532%
3,COCCN1CCO[C@@H]2CN(Cc3cc(OC)cc(OC)c3)C[C@@H]2C1,39.3%
4,CCn1nc2c(cc1=O)CN(Cc1nc(-c3ccco3)no1)CC2,35.9%
5,CS(=O)(=O)N1CC(=O)N(CCCc2ccccc2)CC(O)C1 (configuration not stated),42.7%
6,CCS(=O)(=O)NC[C@]12COC[C@H]1CN(Cc1cccc(OC)c1)C2,39.2%
7,CC(C)C(=O)N(C)Cc1nc(N2CCCC2)ncc1-c1ccncc1,11.235%
8,Fc1ccc(NCc2ncc[nH]2)cc1Br,58.1%
9,Cc1cc(NCc2ccccc2CN2CCCCC2)n2ncnc2n1,54.4%
10,COC1[C@@H]2CC[C@H]1CN(c1nc(C)nc3sccc13)C2 (some centres not stated),72.6%
11,CC(C)N1CCN(C(=O)c2[nH]nnc2Nc2ccccc2F)CC1,4.35%
12,O=C(NCCc1cccs1)[C@]12COC[C@H]1CN(Cc1ccccn1)C2,24.9%
13,O=C1[C@H]2CN(c3ncccn3)C[C@H]2CN1CCN1CCCC1,19.5%
14,CC(=O)N1CCO[C@@H]2CN(S(=O)(=O)c3ccc(F)cc3)CC[C@@H]2C1,45.4%
15,COc1ccc(F)c(CN2CCCC3(CCN(S(C)(=O)=O)C3)C2)c1 (configuration not stated),47%
16,O=C1[C@@H]2CC[C@@H](CN(S(=O)(=O)c3ccccc3)C2)N1Cc1cscn1,25.1%
17,O=C(NC(Cc1ccsc1)c1nccs1)C1CC1 (configuration not stated),12.3%
18,CC(C)c1cc(NC(=O)Cn2cnc3ccccc3c2=O)[nH]n1,-27.4%
19,CC(=O)NCC(=O)N1Cc2cc(C#N)ccc2C1c1cnco1 (configuration not stated),65.9%
20,O=C1CN(C(=O)c2cccc(C(F)(F)F)c2)CC(O)CN1CC1CC1 (configuration not stated),25.3%
21,CN1CC2(CCCCN2C(=O)c2ccsc2)CC1=O (configuration not stated),35.8%
22,COc1cc(C2SCC(=O)Nc3ccsc32)cc(OC)c1OC (configuration not stated),29.4%
23,Cc1cc(NCCS(C)(=O)=O)nc2ccccc12,8.05%
24,Cc1nc(CO[C@H]2CN(C(=O)c3cnoc3C)[C@@H]3COC[C@H]23)cs1,24.9%
25,CN(Cc1nc(C2CC2)no1)C(=O)CN1CC(c2ccccc2)CC1=O (configuration not stated),3.96%
26,CC(C)n1cnc2c(-c3cccnc3)nc(C3CCNCC3)cc21,55.7%
